Inconclusive results are not listed. A call without a number means that no potency is given here. Activity calls are given as the source filed them. Calls come from the whole dose curve; as a rule, active = well fitted cell-killing curve with a large enough effect in the repeat runs; inconclusive = weak or mixed curves, or effect the other way; inactive = flat fitted curve, though single readings scatter.
experiment: cAMP Responsive Elements (CRE) small molecule antagonists, cell-based qHTS assay: qHTS cell viability counter screen (AID 2060913); conditions: CRE-bla HEK293T viability, CellTiter-Glo luminescence, 5 h; series mostly up to 92.4 µM; note: nearly all actives have a fitted effect of over 40% in size
Method in brief: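 Steps: cells plated and held 18 hrs at 37 C/5% CO2; compounds and NKH477 (0.25 uM final) added; 3 hrs incubation; reporter substrate read; CellTiter-Glo added to measure cytotoxicity by luminescence.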

Compound | Potency | viability change, negative = cytotoxic
Nc1cc(C(=O)O)c(O)c(S(=O)(=O)O)c1 | inactive | 
COS(=O)(=O)C(F)(F)F | inactive | 
CCCCCCCCCCCCCCCCCCOS(=O)(=O)O | inactive | 
C=CC(=O)NCOCC(C)C | inactive | 
C=C(C)C(=O)OCCOCCOCCOC(=O)C(=C)C | inactive | 
CCC(C)C1N=C(C)C(C)S1 (stereo not given) | inactive | 
COC(=O)c1ccccc1OC | inactive | 
C=CC(=O)[O-].C=CC(=O)[O-].[Zn+2] | inactive | 
CC(C)CCOC(=O)c1ccccc1 | inactive | 
C/C=C(\C)C#N | inactive | 
CCCCCCOc1ccccc1C(N)=O | inactive | 
C/C=C(\C)C(=O)OCCC(C)CCC=C(C)C (stereo not given) | inactive | 
Cc1ccc2ncccc2c1 | inactive | 
CC1(O)CSC(C)(O)CS1 (stereo not given) | inactive | 
CC1COc2ccccc2N1C(=O)C(Cl)Cl (stereo not given) | inactive | 
CCN(CCCCOC(=O)c1ccc(OC)c(OC)c1)C(C)Cc1ccc(OC)cc1 (stereo not given) | inactive | 
Cc1cc2c(cc1C(F)(F)F)N(C(=O)Nc1ccc(Oc3cccnc3C)nc1)CC2 | inactive | 
O=Cc1ccc(Cl)c(Cl)c1 | inactive | 
CCCCCC=CCC=CCCCCCCCC(=O)OCC | inactive | 
CCCCCCCCCCCCCCCCC | inactive | 

Compound | Potency | viability change, negative = cytotoxic
Cc1cc(C)c(O)c(C(C)(C)C)c1 | inactive | 
C1CCSC1 | inactive | 
O=C1c2ccccc2C(=O)N1CO | inactive | 
CCCOc1ccc2nc(NC(=O)OC)[nH]c2c1 | inactive | 
C[C@@H]1C[C@H]2[C@@H]3CCC4=CC(=O)C=C[C@]4(C)[C@@]3(F)[C@@H](O)C[C@]2(C)[C@H]1C(=O)CO | inactive | 
CC(=O)c1ccc(S(=O)(=O)NC(=O)NC2CCCCC2)cc1 | inactive | 
CC(=O)CC(=O)Nc1ccc(C)cc1C | inactive | 
C=CCOc1ccccc1OCC(O)CNC(C)C (stereo not given) | inactive | 
CC(=O)NCCCCCC(=O)O | inactive | 
CCCCCCCCCCCCN(CCCCCCCCCCCC)CCCCCCCCCCCC | inactive | 
CCC1CO1 (stereo not given) | inactive | 
CCOC(=O)C(Br)c1ccccc1 (stereo not given) | inactive | 
COC(=O)CCCCCCCCC(=O)OC | inactive | 
O=Cc1ccc(Cl)cc1 | inactive | 
Cc1ccc(C(=O)c2ccccc2)cc1 | inactive | 
CC(C)(C)C(=O)C1C(=O)c2ccccc2C1=O | inactive | 
CC(=O)OCC1=C(C(=O)O)N2C(=O)[C@@H](NC(=O)CSc3ccncc3)[C@H]2SC1 | inactive | 
O=C(O)c1ccccc1Nc1cc(Cl)ccc1C(=O)O |  | -0.998% [at 18.9 µM] (inactive)
CC1(C)CC(OC(=O)CCCCCCCCC(=O)OC2CC(C)(C)NC(C)(C)C2)CC(C)(C)N1 |  | -1.62% [at 18.9 µM] (inactive)
FC1(F)C(F)(F)C(F)(F)C2(F)C(F)(F)C(F)(F)C(F)(F)C(F)(F)C2(F)C1(F)F (stereo not given) | inactive | 

experiment: cAMP Responsive Elements (CRE) small molecule agonists, cell-based qHTS assay: qHTS cell viability counter screen (AID 2060914); conditions: CRE-bla HEK293T viability, CellTiter-Glo luminescence, 5 h; series mostly up to 92.4 µM; note: nearly all actives have a fitted effect of over 50% in size; note: potency is the fitted concentration of half-maximal effect
Method in brief: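 Luminescence read-out (CellTiter-Glo, 30 min RT) of ATP-based viability in CRE-bla HEK 293T cells, run in the same wells as the β-lactamase reporter assay after 3 h compound treatment at 37 °C.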

Compound | Potency | activity change, negative = cytotoxicity
Nc1cc(C(=O)O)c(O)c(S(=O)(=O)O)c1 | inactive | 
COS(=O)(=O)C(F)(F)F | inactive | 
CCCCCCCCCCCCCCCCCCOS(=O)(=O)O | inactive | 
C=CC(=O)NCOCC(C)C | inactive | 
C=C(C)C(=O)OCCOCCOCCOC(=O)C(=C)C | inactive | 
CCC(C)C1N=C(C)C(C)S1 (stereo not given) | inactive | 
COC(=O)c1ccccc1OC | inactive | 
C=CC(=O)[O-].C=CC(=O)[O-].[Zn+2] | inactive | 
CC(C)CCOC(=O)c1ccccc1 | inactive | 
C/C=C(\C)C#N | inactive | 
CCCCCCOc1ccccc1C(N)=O | inactive | 
C/C=C(\C)C(=O)OCCC(C)CCC=C(C)C (stereo not given) | inactive | 
Cc1ccc2ncccc2c1 | 54.5 µM (active) | 
CC1(O)CSC(C)(O)CS1 (stereo not given) | inactive | 
CC1COc2ccccc2N1C(=O)C(Cl)Cl (stereo not given) | inactive | 
CCN(CCCCOC(=O)c1ccc(OC)c(OC)c1)C(C)Cc1ccc(OC)cc1 (stereo not given) | inactive | 
Cc1cc2c(cc1C(F)(F)F)N(C(=O)Nc1ccc(Oc3cccnc3C)nc1)CC2 | inactive | 
O=Cc1ccc(Cl)c(Cl)c1 | inactive | 
CCCCCC=CCC=CCCCCCCCC(=O)OCC | inactive | 
CCCCCCCCCCCCCCCCC | inactive | 

Compound | Potency | activity change, negative = cytotoxicity
Cc1cc(C)c(O)c(C(C)(C)C)c1 | inactive | 
C1CCSC1 | inactive | 
O=C1c2ccccc2C(=O)N1CO | inactive | 
CCCOc1ccc2nc(NC(=O)OC)[nH]c2c1 | inactive | 
C[C@@H]1C[C@H]2[C@@H]3CCC4=CC(=O)C=C[C@]4(C)[C@@]3(F)[C@@H](O)C[C@]2(C)[C@H]1C(=O)CO | inactive | 
CC(=O)c1ccc(S(=O)(=O)NC(=O)NC2CCCCC2)cc1 | inactive | 
CC(=O)CC(=O)Nc1ccc(C)cc1C | inactive | 
C=CCOc1ccccc1OCC(O)CNC(C)C (stereo not given) | inactive | 
CC(=O)NCCCCCC(=O)O | inactive | 
CCCCCCCCCCCCN(CCCCCCCCCCCC)CCCCCCCCCCCC | inactive | 
CCC1CO1 (stereo not given) | inactive | 
CCOC(=O)C(Br)c1ccccc1 (stereo not given) | inactive | 
COC(=O)CCCCCCCCC(=O)OC | inactive | 
O=Cc1ccc(Cl)cc1 | inactive | 
Cc1ccc(C(=O)c2ccccc2)cc1 | inactive | 
CC(C)(C)C(=O)C1C(=O)c2ccccc2C1=O | inactive | 
CC(=O)OCC1=C(C(=O)O)N2C(=O)[C@@H](NC(=O)CSc3ccncc3)[C@H]2SC1 | inactive | 
O=C(O)c1ccccc1Nc1cc(Cl)ccc1C(=O)O |  | 0.206% [at 18.9 µM] (inactive)
CC1(C)CC(OC(=O)CCCCCCCCC(=O)OC2CC(C)(C)NC(C)(C)C2)CC(C)(C)N1 |  | 1.68% [at 18.9 µM] (inactive)
FC1(F)C(F)(F)C(F)(F)C2(F)C(F)(F)C(F)(F)C(F)(F)C(F)(F)C2(F)C1(F)F (stereo not given) | inactive | 
